The full list was thinned out, with the strongest signals kept by preference.
Tests used:
Assay in all cases: glycan array binding signal (z-score within array); higher = stronger binding
Details in all cases: glycan notation: IUPAC condensed, linker removed
[1] = target: Fuc(a1-2)Gal(b1-3)GalNAc(a1-3)[Fuc(a1-2)]Gal(b1-4)Glc
Summary of the method: (§1)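 Glycan array data were curated from 3228 arrays in the Consortium for Functional Glycomics database and kept only where the protein sequence was available. Glycan names were converted to IUPAC-condensed notation, and columns mapping to the same glycan were averaged. The binding signal is a within-array Z-score, averaged across arrays of the same protein sequence at different concentrations or buffers and across linkers. Negative Z-scores can be read as non-binding.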

[2] = target: Fuc(a1-2)Gal(b1-3)GlcNAc
Summary of the method: as §1

[3] = target: Fuc(a1-2)Gal(b1-3)GlcNAc(b1-3)GalNAc
Summary of the method: as §1

[4] = target: Fuc(a1-2)Gal(b1-4)GlcNAc(b1-3)Gal(b1-4)GlcNAc
Summary of the method: as §1

[5] = target: Fuc(a1-2)Gal(b1-4)[Fuc(a1-3)]GlcNAc(b1-2)[Fuc(a1-2)Gal(b1-4)[Fuc(a1-3)]GlcNAc(b1-4)]Man(a1-3)[Fuc(a1-2)Gal(b1-4)[Fuc(a1-3)]GlcNAc(b1-2)Man(a1-6)]Man(b1-4)GlcNAc(b1-4)GlcNAc
Summary of the method: as §1

[6] = target: Fuc(a1-2)[Gal(a1-3)]Gal(b1-4)GlcNAc(b1-2)Man(a1-3)[Fuc(a1-2)[Gal(a1-3)]Gal(b1-4)GlcNAc(b1-2)Man(a1-6)]Man(b1-4)GlcNAc(b1-4)GlcNAc
Summary of the method: as §1

[7] = target: Fuc(a1-2)[GalNAc(a1-3)]Gal(b1-4)[Fuc(a1-3)]GlcNAc(b1-3)GalNAc
Summary of the method: as §1

[8] = target: Fuc(a1-3)[Gal3S(b1-4)]GlcNAc
Summary of the method: as §1

[9] = target: Gal(a1-3)Gal(b1-3)GlcNAc(b1-2)Man
Summary of the method: as §1

[10] = target: Gal(a1-3)Gal(b1-4)GlcNAc
Summary of the method: as §1

[11] = target: Gal(a1-3)Gal(b1-4)GlcNAc(b1-2)Man(a1-3)[Gal(a1-3)Gal(b1-4)GlcNAc(b1-2)Man(a1-6)]Man(b1-4)GlcNAc(b1-4)GlcNAc
Summary of the method: as §1

[12] = target: Gal(b1-3)GlcNAc
Summary of the method: as §1

[13] = target: Gal(b1-3)GlcNAc(b1-3)Gal(b1-3)GlcNAc
Summary of the method: as §1

[14] = target: Gal(b1-3)GlcNAc(b1-3)Gal(b1-4)GlcNAc(b1-2)Man(a1-3)[Gal(b1-3)GlcNAc(b1-3)Gal(b1-4)GlcNAc(b1-2)Man(a1-6)]Man(b1-4)GlcNAc(b1-4)GlcNAc
Summary of the method: as §1

[15] = target: Gal(b1-3)GlcNAc(b1-3)Gal(b1-4)GlcNAc(b1-2)[Gal(b1-3)GlcNAc(b1-3)Gal(b1-4)GlcNAc(b1-6)]Man(a1-6)[Gal(b1-3)GlcNAc(b1-3)Gal(b1-4)GlcNAc(b1-2)Man(a1-3)]Man(b1-4)GlcNAc(b1-4)[Fuc(a1-6)]GlcNAc
Summary of the method: as §1

[16] = target: Gal(b1-3)GlcNAc(b1-3)Gal(b1-4)GlcNAc(b1-3)Gal(b1-4)GlcNAc(b1-2)[Gal(b1-3)GlcNAc(b1-3)Gal(b1-4)GlcNAc(b1-3)Gal(b1-4)GlcNAc(b1-6)]Man(a1-6)[Gal(b1-3)GlcNAc(b1-3)Gal(b1-4)GlcNAc(b1-3)Gal(b1-4)GlcNAc(b1-2)Man(a1-3)]Man(b1-4)GlcNAc(b1-4)[Fuc(a1-6)]GlcNAc
Summary of the method: as §1

[17] = target: Gal(b1-3)[Fuc(a1-4)]GlcNAc(b1-2)Man(a1-3)[Gal(b1-3)[Fuc(a1-4)]GlcNAc(b1-2)Man(a1-6)]Man(b1-4)GlcNAc(b1-4)[Fuc(a1-6)]GlcNAc
Summary of the method: as §1

[18] = target: Gal(b1-4)Glc
Summary of the method: as §1

[19] = target: Gal(b1-4)GlcNAc(b1-2)Man(a1-3)[Gal(b1-4)GlcNAc(b1-2)Man(a1-6)]Man(b1-4)GlcNAc(b1-4)GlcNAc
Summary of the method: as §1

[20] = target: Gal(b1-4)GlcNAc(b1-3)Gal(b1-3)GalNAc
Summary of the method: as §1

[21] = target: Gal(b1-4)GlcNAc(b1-3)Gal(b1-4)GlcNAc(b1-2)[Gal(b1-4)GlcNAc(b1-3)Gal(b1-4)GlcNAc(b1-6)]Man(a1-6)[Gal(b1-4)GlcNAc(b1-3)Gal(b1-4)GlcNAc(b1-2)Man(a1-3)]Man(b1-4)GlcNAc(b1-4)[Fuc(a1-6)]GlcNAc
Summary of the method: as §1

[22] = target: Gal3S(b1-3)GalNAc
Summary of the method: as §1

[23] = target: GalNAc(a1-3)GalNAc(b1-3)Gal(a1-4)Gal(b1-4)GlcNAc
Summary of the method: as §1

[24] = target: Glc(b1-6)Glc
Summary of the method: as §1

[25] = target: GlcNAc(b1-2)[GlcNAc(b1-4)]Man(a1-3)[GlcNAc(b1-4)][GlcNAc(b1-2)Man(a1-6)]Man(b1-4)GlcNAc(b1-4)GlcNAc
Summary of the method: as §1

[26] = target: GlcNAc(b1-2)[GlcNAc(b1-4)]Man(a1-3)[GlcNAc(b1-4)][GlcNAc(b1-2)[GlcNAc(b1-6)]Man(a1-6)]Man(b1-4)GlcNAc(b1-4)[Fuc(a1-6)]GlcNAc
Summary of the method: as §1

[27] = target: GlcNAc(b1-3)Gal(b1-4)GlcNAc(b1-2)[GlcNAc(b1-3)Gal(b1-4)GlcNAc(b1-6)]Man(a1-6)[GlcNAc(b1-3)Gal(b1-4)GlcNAc(b1-2)Man(a1-3)]Man(b1-4)GlcNAc(b1-4)GlcNAc
Summary of the method: as §1

[28] = target: GlcNAc(b1-3)Gal(b1-4)GlcNAc(b1-3)GalNAc
Summary of the method: as §1

[29] = target: GlcNAc(b1-4)Gal(b1-4)GlcNAc
Summary of the method: as §1

[30] = target: GlcNAc(b1-4)GlcNAc(b1-4)GlcNAc(b1-4)GlcNAc(b1-4)GlcNAc
Summary of the method: as §1

B1: Vd2LysM (Verticillium dahliae) (protein)
chain: YRRTCSHTGKGEGWYIIRRGDNFNAVAADFCTSTNVLTEWNHISTITDNMVNTKIKVPCRWNAGKQRDCLKDQKSSNGWYHIVSGDELKDIAYDFCTTSGSLAGMNGISNPDYIKANTDIVVPCSWN
Q: With B1 as the binder, how does the “glycan array binding signal (z-score)” value [1] read?
A: 2.91

Q: What about the “glycan array binding signal (z-score)” value [2] of the same binder?
A: 0.299

Q: And the “glycan array binding signal (z-score)” value [3]?
A: -0.965

Q: What about the “glycan array binding signal (z-score)” value [4] of the same binder?
A: 0.247

Q: And the “glycan array binding signal (z-score)” value [5]?
A: 0.533

Q: And the “glycan array binding signal (z-score)” value [6]?
A: -0.126

Q: What about the “glycan array binding signal (z-score)” value [7] of the same binder?
A: -0.592

Q: And the “glycan array binding signal (z-score)” value [8]?
A: 0.699

Q: And the “glycan array binding signal (z-score)” value [9]?
A: 0.43

Q: And the “glycan array binding signal (z-score)” value [10]?
A: -0.365

Q: And the “glycan array binding signal (z-score)” value [11]?
A: -1.06

Q: And the “glycan array binding signal (z-score)” value [12]?
A: -0.257

Q: What about the “glycan array binding signal (z-score)” value [13] of the same binder?
A: 0.452

Q: What about the “glycan array binding signal (z-score)” value [14] of the same binder?
A: 0.151

Q: And the “glycan array binding signal (z-score)” value [15]?
A: 6.69

Q: And the “glycan array binding signal (z-score)” value [16]?
A: 2.23

Q: What about the “glycan array binding signal (z-score)” value [17] of the same binder?
A: -0.543

Q: What about the “glycan array binding signal (z-score)” value [18] of the same binder?
A: 0.73

Q: What about the “glycan array binding signal (z-score)” value [19] of the same binder?
A: -0.349

Q: And the “glycan array binding signal (z-score)” value [20]?
A: 0.984

Q: What about the “glycan array binding signal (z-score)” value [21] of the same binder?
A: 2.2

Q: And the “glycan array binding signal (z-score)” value [22]?
A: -0.656

Q: What about the “glycan array binding signal (z-score)” value [23] of the same binder?
A: -0.212

Q: And the “glycan array binding signal (z-score)” value [24]?
A: -1.15

Q: What about the “glycan array binding signal (z-score)” value [25] of the same binder?
A: 2.82

Q: And the “glycan array binding signal (z-score)” value [26]?
A: 3.56

Q: What about the “glycan array binding signal (z-score)” value [27] of the same binder?
A: 0.741

Q: What about the “glycan array binding signal (z-score)” value [28] of the same binder?
A: -1.11

Q: What about the “glycan array binding signal (z-score)” value [29] of the same binder?
A: -1.44

Q: What about the “glycan array binding signal (z-score)” value [30] of the same binder?
A: 8.56

— the supplement of paper PMC8728848
